Experiment [1] in a line: binders of probe aFSTL3 on microarray, primary screen, stem cell growth factor project, biochemical, small-molecule microarray, fluorescence 635/667 (AID 1064).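 Also: measures binding of the biotinylated anti-FSTL3 antibody to printed compounds.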 To be noted: higher = more signal.
Experiment [2] in a line: binders from COS7 lysate, DM2A8 probe, primary screen, torsin A project, cell lysate, small-molecule microarray, fluorescence 635/667 (AID 1065). To be noted: higher = more signal, COS7 lysate expressing mutant human TOR1A.
A short description of experiment [3]: binders of probe aFGF2 on microarray, primary screen, stem cell growth factor project, biochemical, small-molecule microarray, fluorescence 635/667 (AID 1067).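 Also: measures binding of biotinylated aFGF2 protein to printed compounds on slides; z-score merges feature fluorescence and signal-to-noise across triplicate slides.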 To be noted: higher = more signal.
Experiment [4] in a line: binders of probe aFGF10 on microarray, primary screen, stem cell growth factor project, biochemical, small-molecule microarray, fluorescence 635/667 (AID 1071).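 Also: score merges 667 nm spot intensity and signal to noise from triplicate slides.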 Particulars: higher = more signal.
Experiment [5] concerns the target Neurogenic locus notch homolog protein 2 (Homo sapiens) (UniProt Q04721). As to the kind of experiment: Notch2 binders on small-molecule microarrays, primary screen, biochemical, small-molecule microarray, 635 nm fluorescence, stem cell growth factors (AID 1073). To be noted: Notch2 binding, higher = more signal.
Experiment [6] deals with Pro-neuregulin-1, membrane-bound isoform (Homo sapiens) (UniProt Q02297). As to the kind of experiment: NRG1 binders on small-molecule microarrays, primary screen, psychiatric disease protein project, biochemical, small-molecule microarray, fluorescence 635/667 (AID 1075).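 Also: score combines 667 nm spot fluorescence with signal to noise.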 Particulars: NRG1 binding, 635 nm fluorescence, higher = more signal.
Chain of Pro-neuregulin-1, membrane-bound isoform (Homo sapiens) (Q02297 whole entry, looked up, the tested form may be a part, canonical isoform): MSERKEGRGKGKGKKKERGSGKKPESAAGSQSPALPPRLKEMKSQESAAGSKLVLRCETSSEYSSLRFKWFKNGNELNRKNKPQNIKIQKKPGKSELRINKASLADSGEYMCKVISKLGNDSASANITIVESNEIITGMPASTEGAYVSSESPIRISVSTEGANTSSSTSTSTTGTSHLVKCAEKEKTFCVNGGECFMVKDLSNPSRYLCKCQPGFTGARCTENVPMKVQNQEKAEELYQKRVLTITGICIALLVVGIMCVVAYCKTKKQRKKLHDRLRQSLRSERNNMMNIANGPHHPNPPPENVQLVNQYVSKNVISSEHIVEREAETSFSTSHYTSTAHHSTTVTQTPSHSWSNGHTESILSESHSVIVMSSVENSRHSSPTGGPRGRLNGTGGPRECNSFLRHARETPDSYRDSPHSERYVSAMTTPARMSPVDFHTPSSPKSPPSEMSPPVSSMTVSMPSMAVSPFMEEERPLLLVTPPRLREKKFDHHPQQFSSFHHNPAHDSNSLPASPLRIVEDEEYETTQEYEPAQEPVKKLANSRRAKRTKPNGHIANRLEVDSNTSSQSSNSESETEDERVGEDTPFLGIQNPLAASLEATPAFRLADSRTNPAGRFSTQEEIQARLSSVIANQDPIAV
The subject of experiment [7] is Neuregulin-1 EGF-like domain. As to the kind of experiment: binders of neuregulin-1 EGF-like domain, primary screen, biochemical, small-molecule microarray, 635 nm fluorescence (AID 1081).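 Also: binding of the protein to compounds printed on small-molecule microarray slides.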 To be noted: small-molecule microarray binding, higher = more signal.
Experiment [8] can be described thus: FRG1 promoter luciferase signal modulators, primary screen, FRG1 inhibition for FSHD, cell-based, C2C12 myotubes, firefly/Renilla luciferase, luminescence (AID 1084). To be noted: higher = more signal, called active from +8 up or from −8 down.
A short description of experiment [9]: binders of probe aFST on microarray, primary screen, stem cell growth factor project, biochemical, small-molecule microarray, fluorescence 635/667 (AID 1086).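 Also: score merges 667 nm fluorescence with signal-to-noise of each printed compound spot.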 Particulars: higher = more signal.
Experiment [10] can be described thus: binders of probe aHhip on microarray, primary screen, stem cell growth factor project, biochemical, small-molecule microarray, fluorescence 635/667 (AID 1087).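 Also: score merges spot fluorescence at 667nm with spot signal to noise ratio.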 Particulars: higher = more signal.

Active and inactive are the calls of the source.

Drawing on PubChem BioAssay, this text covers composite z-score and z-score for 17 compounds.

Chain of Neurogenic locus notch homolog protein 2 (Homo sapiens) (Q04721 whole entry, looked up, canonical isoform): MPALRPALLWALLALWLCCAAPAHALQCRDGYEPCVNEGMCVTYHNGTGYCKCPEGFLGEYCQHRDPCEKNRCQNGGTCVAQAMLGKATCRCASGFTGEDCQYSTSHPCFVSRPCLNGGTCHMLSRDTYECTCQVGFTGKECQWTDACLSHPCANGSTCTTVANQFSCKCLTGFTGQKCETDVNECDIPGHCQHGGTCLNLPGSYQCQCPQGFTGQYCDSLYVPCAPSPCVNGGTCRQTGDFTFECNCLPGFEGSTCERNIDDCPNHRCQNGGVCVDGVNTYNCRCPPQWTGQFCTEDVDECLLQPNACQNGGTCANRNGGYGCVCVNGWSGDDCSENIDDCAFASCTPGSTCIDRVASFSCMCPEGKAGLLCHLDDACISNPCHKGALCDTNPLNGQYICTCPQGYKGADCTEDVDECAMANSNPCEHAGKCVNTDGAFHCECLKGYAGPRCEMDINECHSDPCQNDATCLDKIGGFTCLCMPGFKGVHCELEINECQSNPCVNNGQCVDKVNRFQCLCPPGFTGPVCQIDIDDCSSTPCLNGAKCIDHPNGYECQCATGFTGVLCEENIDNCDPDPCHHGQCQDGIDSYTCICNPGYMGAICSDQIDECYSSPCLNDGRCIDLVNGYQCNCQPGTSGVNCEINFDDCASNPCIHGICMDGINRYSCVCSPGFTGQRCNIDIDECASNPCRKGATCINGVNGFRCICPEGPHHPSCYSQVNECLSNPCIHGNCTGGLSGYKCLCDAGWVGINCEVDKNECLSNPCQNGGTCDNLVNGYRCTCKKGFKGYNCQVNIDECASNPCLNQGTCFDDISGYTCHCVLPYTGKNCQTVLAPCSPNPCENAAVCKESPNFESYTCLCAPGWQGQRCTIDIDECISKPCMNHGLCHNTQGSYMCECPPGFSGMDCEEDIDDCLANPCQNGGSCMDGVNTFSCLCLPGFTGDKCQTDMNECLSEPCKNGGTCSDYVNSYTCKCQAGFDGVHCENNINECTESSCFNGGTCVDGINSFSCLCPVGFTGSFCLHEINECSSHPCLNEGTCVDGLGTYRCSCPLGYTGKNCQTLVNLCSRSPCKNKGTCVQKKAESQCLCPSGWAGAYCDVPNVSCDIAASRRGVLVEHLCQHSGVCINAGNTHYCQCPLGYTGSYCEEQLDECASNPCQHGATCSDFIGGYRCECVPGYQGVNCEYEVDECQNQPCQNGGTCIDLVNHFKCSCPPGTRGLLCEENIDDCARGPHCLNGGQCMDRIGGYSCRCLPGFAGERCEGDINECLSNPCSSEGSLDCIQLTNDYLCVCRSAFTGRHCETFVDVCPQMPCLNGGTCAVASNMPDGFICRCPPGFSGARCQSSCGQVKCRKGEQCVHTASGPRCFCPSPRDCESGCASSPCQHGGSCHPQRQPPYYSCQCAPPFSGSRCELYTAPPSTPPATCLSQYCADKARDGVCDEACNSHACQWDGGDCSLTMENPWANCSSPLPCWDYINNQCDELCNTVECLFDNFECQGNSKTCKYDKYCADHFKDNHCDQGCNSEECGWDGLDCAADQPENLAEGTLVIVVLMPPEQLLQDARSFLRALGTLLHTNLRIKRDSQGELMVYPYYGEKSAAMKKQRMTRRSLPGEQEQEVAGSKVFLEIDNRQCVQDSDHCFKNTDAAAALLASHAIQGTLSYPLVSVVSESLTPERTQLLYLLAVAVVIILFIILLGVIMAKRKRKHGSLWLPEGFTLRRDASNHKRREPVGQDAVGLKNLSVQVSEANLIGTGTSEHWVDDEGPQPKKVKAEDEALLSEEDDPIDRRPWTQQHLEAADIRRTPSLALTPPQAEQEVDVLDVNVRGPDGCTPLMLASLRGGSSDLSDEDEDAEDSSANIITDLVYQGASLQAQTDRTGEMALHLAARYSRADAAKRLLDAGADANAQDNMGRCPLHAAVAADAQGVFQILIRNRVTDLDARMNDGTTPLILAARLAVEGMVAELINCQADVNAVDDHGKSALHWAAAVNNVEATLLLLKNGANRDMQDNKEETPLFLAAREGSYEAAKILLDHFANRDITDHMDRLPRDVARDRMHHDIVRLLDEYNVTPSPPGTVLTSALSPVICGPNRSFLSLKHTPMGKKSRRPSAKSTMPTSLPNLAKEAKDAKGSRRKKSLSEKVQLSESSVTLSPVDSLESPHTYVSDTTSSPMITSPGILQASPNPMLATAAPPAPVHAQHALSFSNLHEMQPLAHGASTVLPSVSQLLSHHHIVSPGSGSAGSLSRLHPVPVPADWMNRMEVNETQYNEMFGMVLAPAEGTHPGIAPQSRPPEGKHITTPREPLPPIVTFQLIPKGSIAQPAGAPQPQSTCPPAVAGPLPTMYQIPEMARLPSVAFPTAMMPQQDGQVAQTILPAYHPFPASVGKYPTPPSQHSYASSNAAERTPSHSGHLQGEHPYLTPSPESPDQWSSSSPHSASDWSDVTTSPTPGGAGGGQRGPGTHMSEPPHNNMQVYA

On to `NC(=O)NCC#Cc1ccc2c(c1)[C@]1(C(=O)N2)[C@H](c2ccc(O)cc2)N2[C@H](c3ccccc3)[C@H](c3ccccc3)OC(=O)[C@H]2[C@@H]1C(=O)Nc1nc2ccccc2s1`, for which the composite z-score in [1] was 0.289; in [2] it was 0.21; in experiment [3] it was -0.0222; in [4], 0.478; in [5], 0.768; in experiment [6] it was 0.434. Moreover, the values for the composite z-score in [7], in [9] and in experiment [10] were 0.633, 0.185 and 0.0881, respectively. The z-score in experiment [8] was 0.63 (inactive).
Regarding `C=C(COC)/C(=C/C[C@@H](OC(=O)c1ccncc1)c1ccc(OCCO)cc1)c1cnc2ccccc2c1`, the composite z-score in [1] is -0.0384; in experiment [2], 0.651; in experiment [3] it was 0.124; in experiment [4] it was 1.15; in experiment [5], 1.74; in experiment [6] it was -0.578. Besides, the composite z-score in experiment [7] is 1.2; in experiment [9] it was 0.28; in [10], -0.0994. The z-score in experiment [8] was -1.73 (inactive).
`CC[C@@H]1[C@H]2C3C(=O)N(CC)C(=O)C3CC(=O)[C@H]2[C@H](c2ccc(C)cc2)N1S(=O)(=O)c1ccc(C)cc1` (stereo not given in full): the composite z-score is -0.0209 in experiment [1]; 0.172 in [2]; -0.0878 in [3]; 0.457 in [4]; 1.44 in experiment [5]; 0.519 in experiment [6]. In addition, the composite z-score in experiment [7] is 0.57; in experiment [9] it was 0.84; in experiment [10], -0.0296. Moreover, the z-score in experiment [8] was -0.319 (inactive).
As for `O=C1NC(=O)C2C1C=CC(C(O)c1c(F)cccc1Cl)N2Nc1ccccn1` (stereo not given), the composite z-score in experiment [1] was 0.154; in [2], 0.238; in [3], 0.0182; in [4], 0.474; in experiment [5], 0.55; in experiment [6], 1.53. In addition, the results for the composite z-score in experiment [7], in experiment [9] and in experiment [10] were 0.633, -0.014 and 0.0576, respectively. The z-score in experiment [8] was 0.569 (inactive).
With `CCN(CC)c1ccc(N2CC=CC34O[C@@H]5/C=C\CCC(C)OC(=O)C5[C@H]3C(=O)N(CCO)[C@@H]4C2=O)cc1` (stereo not given in full), the composite z-score was 0.478 in experiment [1]; -0.476 in [2]; -0.103 in experiment [3]; -0.57 in [4]; -0.331 in experiment [5]; 1.57 in experiment [6]. In addition, the composite z-score in experiment [7] is 1.15; in experiment [9], -1.17; in experiment [10], -0.134. In addition, in experiment [8], the z-score was 1.16 (inactive).
For `COC(=O)[C@@]1(Cc2ccc(OC)cc2)[C@H]2c3cc(C(=O)N(C)C)n(Cc4ccccc4)c3C[C@H]2CN1C(=O)c1ccccc1`, the composite z-score in [1] is 0.342; in experiment [2] it was 0.0293; in [3] it was -0.0066; in [4], 0.0679; in experiment [5] it was 0.571; in [6], 1.11. The composite z-score in [7] was 0.828; in experiment [9] it was 1.06; in experiment [10] it was -0.0597. Further, the z-score in [8] is -1.53 (inactive).
Take `Cc1ccc(S[C@]2(C(=O)O)CC(=O)N(Cc3ccccc3Cl)[C@@H]2c2ccc(CO)cc2)cc1`: the composite z-score in [1] was 0.96; in [2] it was -0.614; in [3], -0.113; in experiment [4], 0.449; in [5] it was -0.72; in experiment [6], 0.103. Moreover, the composite z-score was -0.408 in experiment [7], -0.172 in experiment [9] and -0.0994 in experiment [10]. In [8], the z-score is -0.917 (inactive).
In the case of `CN(C)CCCNC(=O)[C@@]1(c2ccc([N+](=O)[O-])cc2)CC(=O)N(CC23CC4CC(CC(C4)C2)C3)[C@@H]1c1ccc(CO)cc1`, the composite z-score in experiment [1] was 1.47; in [2] it was 1.15; in [3], 0.301; in experiment [4] it was 0.143; in [5] it was 0.904; in [6], 1.38. In addition, the values for the composite z-score in experiment [7], in experiment [9] and in experiment [10] were 1.35, 1.92 and 0.635, respectively. For the same compound, the z-score in experiment [8] was -2.36 (inactive).
Consider `COC(=O)[C@@]1(Cc2ccc(F)cc2)[C@H]2c3cc(C(=O)N4CCCC4)n(CCF)c3C[C@H]2CN1C(=O)c1ccccc1`, for which the composite z-score in experiment [1] was determined as 0.999; in experiment [2], 1.52; in experiment [3], 0.856; in [4] it was 1.1; in [5] it was 1.55; in experiment [6] it was 1.65. Moreover, the values for the composite z-score in experiment [7], in experiment [9] and in experiment [10] were 1.29, 2.81 and 2.09, respectively. Also, the z-score in experiment [8] was -0.533 (inactive).
For the compound `O=C1OC[C@@H](c2ccccc2)N2CC(/C=C/c3ccccc3)=CC12` (stereo not given in full), the composite z-score in [1] is 0.528; in experiment [2], -0.477; in experiment [3], -0.222; in [4], -0.77; in [5], -1.18; in [6], -0.586. Also, the composite z-score in experiment [7] is 0.219; in experiment [9] it was -1.31; in experiment [10], -0.268. For the same compound, the z-score in experiment [8] is -0.639 (inactive).
`CCOC(=O)[C@H]1C/C=C/C[C@H](C(=O)OCC)C(=O)O[C@H]2[C@@H](OC)O[C@H](CO)[C@@H](OC(=O)Nc3ccc(OC)cc3)[C@@H]2OC1=O`: the composite z-score in experiment [1] was -0.0119; in experiment [2], 0.753; in experiment [3] it was 0.0386; in experiment [4], 0.803; in experiment [5], 1.16; in [6], 0.309. For the same compound, the composite z-score in [7] worked out at 0.94; in [9], 0.363; in experiment [10] it was 0.675. For the same compound, the z-score in experiment [8] was 2.18 (inactive).
With `COc1c(C)cc(-c2cc3c(c(-c4ccccc4)n2)[Si](C(C)C)(C(C)C)OC3)cc1C`, the composite z-score is -0.0563 in experiment [1]; -0.0385 in experiment [2]; -0.241 in experiment [3]; -0.304 in experiment [4]; -0.181 in [5]; -0.112 in [6]. Besides, the figures for the composite z-score in [7], in [9] and in [10] were -1.15, -0.205 and -0.0672, respectively. For the same compound, in experiment [8], the z-score is -0.577 (inactive).
For `COc1cc(CO)cc(I)c1O[C@H]1C=C(C(=O)NCCO)C[C@@H](NCc2ccccc2F)[C@@H]1O`, the composite z-score in experiment [1] is -0.267; in experiment [2] it was 0.644; in experiment [3], 0.0232; in experiment [4], 1.17; in experiment [5], 0.161; in experiment [6] it was 0.321. Also, the composite z-score in experiment [7] was 0.989; in experiment [9], 0.0915; in experiment [10] it was -0.0645. For the same compound, in experiment [8], the z-score is -1.05 (inactive).
Regarding `Cc1ccc(S[C@]2(C(=O)NC(C)C)CC(=O)N(C3Cc4ccccc4C3)[C@@H]2c2ccc(CO)cc2I)cc1`, the composite z-score was 0.125 in experiment [1]; -0.869 in [2]; -0.216 in experiment [3]; -0.667 in [4]; -0.853 in experiment [5]; 1.06 in experiment [6]. Also, the composite z-score is 0.381 in experiment [7], -0.654 in experiment [9] and -0.858 in experiment [10]. Moreover, in experiment [8], the z-score was -1.85 (inactive).
Take `CC(C)(C)N1CC=CC23O[C@@H]4C=CCOC(=O)[C@@H]4[C@H]2C(=O)N(CCCO)[C@@H]3C1=O` (stereo not given in full): the composite z-score is 0.698 in experiment [1]; -0.182 in [2]; -0.199 in [3]; -0.838 in [4]; -1.54 in experiment [5]; -0.475 in [6]. The values for the composite z-score in [7], in [9] and in [10] were 1.08, -1 and -0.0994, respectively. Also, in experiment [8], the z-score is 0.619 (inactive).
Take `CC1CC/C=C\[C@H]2OC34C=CCN(CCN5CCOCC5)C(=O)[C@H]3N(CCO)C(=O)[C@@H]4C2C(=O)O1` (stereo not given in full): the composite z-score in [1] was 0.507; in experiment [2], -0.342; in [3], 0.013; in [4] it was -0.105; in experiment [5], -0.807; in experiment [6], -0.917. The composite z-score in experiment [7] was -0.376; in [9] it was -0.421; in [10] it was -0.4. In experiment [8], the z-score is -0.322 (inactive).
On to `CC(C)(C)OC(=O)CC[C@]1(C(=O)N2CCOCC2)N=C(c2ccc(OCCCO)cc2)O[C@H]1c1ccccc1`, for which the composite z-score in experiment [1] was -0.209; in experiment [2] it was 0.177; in experiment [3], -0.0601; in experiment [4], 0.724; in experiment [5], 0.819; in experiment [6], 0.526. Moreover, the composite z-score in experiment [7] stood at 0.548; in experiment [9] it was 0.534; in [10], 0.0695. The z-score in [8] is -2.64 (inactive).
